Data taken from the supplement of paper PMC4466140.

These binders were tested against SpBzz1-D2 (assay: SPOT peptide array binding signal intensity (averaged, normalized) (arbitrary units (background-subtracted, floor 0; scale differs between SH3 domains)); higher = stronger binding of the SH3 domain to the peptide).
In short: (§1)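 GST-fused SH3 domains, from four yeast species, were produced in E. coli BL21(DE3) and captured on glutathione Sepharose. Membranes of cellulose carrying synthetic 15-mer peptides, in which cysteines had been replaced by serines, were exposed to each domain at 10 μg/ml overnight at 4°C in TBS-based blocking buffer. After anti-GST antibody, an HRP anti-mouse secondary and luminol, spots were imaged and quantified using Genespotter. Binding signal is normalized and background-subtracted spot intensity, averaged over replicates, in arbitrary units that differ between domains.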

Binder | SPOT peptide array binding signal intensity
PPLPRAPPVPPATFE | 23.2

The binders below were run against SpCyk3 in the same assay as above.
In short: as §1

Binder | SPOT peptide array binding signal intensity
PPLPRAPPVPPATFE | ≤ 0

The binders below were run against SpHof1 in the same assay as above.
In short: as §1

Binder | SPOT peptide array binding signal intensity
PPLPRAPPVPPATFE | 1

These binders were tested against SpHof1-2 in the same assay as above.
In short: as §1

Binder | SPOT peptide array binding signal intensity
PPLPRAPPVPPATFE | 707

The binders below were run against SpHof1-3 in the same assay as above.
In short: as §1

Binder | SPOT peptide array binding signal intensity
PPLPRAPPVPPATFE | 125

These binders were tested against SpHse1 in the same assay as above.
In short: as §1

Binder | SPOT peptide array binding signal intensity
PPLPRAPPVPPATFE | 30.8

The binders below were run against SpLsb1 in the same assay as above.
In short: as §1

Binder | SPOT peptide array binding signal intensity
PPLPRAPPVPPATFE | 1.75

The binders below were run against SpLsb4 in the same assay as above.
In short: as §1

Binder | SPOT peptide array binding signal intensity
PPLPRAPPVPPATFE | ≤ 0

The binders below were run against SpMyo1 in the same assay as above.
In short: as §1

Binder | SPOT peptide array binding signal intensity
PPLPRAPPVPPATFE | 422

Each binder was assayed against SpNbp2 in the same assay as above.
In short: as §1

Binder | SPOT peptide array binding signal intensity
PPLPRAPPVPPATFE | 17

These binders were tested against SpPex13 in the same assay as above.
In short: as §1

Binder | SPOT peptide array binding signal intensity
PPLPRAPPVPPATFE | ≤ 0

What follows are binders tested against SpRvs167 in the same assay as above.
In short: as §1

Binder | SPOT peptide array binding signal intensity
PPLPRAPPVPPATFE | 88

These binders were tested against SpSla1-D1-D2 in the same assay as above.
In short: as §1

Binder | SPOT peptide array binding signal intensity
PPLPRAPPVPPATFE | 3

These binders were tested against SpSla1-D3 in the same assay as above.
In short: as §1

Binder | SPOT peptide array binding signal intensity
PPLPRAPPVPPATFE | ≤ 0

Each binder was assayed against AgAbp1 in the same assay as above.
In short: as §1

Binder | SPOT peptide array binding signal intensity
SKIRPTPRKPSRMAT | 1550

What follows are binders tested against AgBbc1 in the same assay as above.
In short: as §1

Binder | SPOT peptide array binding signal intensity
SKIRPTPRKPSRMAT | 642

Each binder was assayed against AgBem1-D1 in the same assay as above.
In short: as §1

Binder | SPOT peptide array binding signal intensity
SKIRPTPRKPSRMAT | 47

Each binder was assayed against AgBzz1-D1 in the same assay as above.
In short: as §1

Binder | SPOT peptide array binding signal intensity
SKIRPTPRKPSRMAT | 77

The binders below were run against AgBzz1-D2 in the same assay as above.
In short: as §1

Binder | SPOT peptide array binding signal intensity
SKIRPTPRKPSRMAT | 53

What follows are binders tested against AgCyk3 in the same assay as above.
In short: as §1

Binder | SPOT peptide array binding signal intensity
SKIRPTPRKPSRMAT | 3

These binders were tested against AgFus1 in the same assay as above.
In short: as §1

Binder | SPOT peptide array binding signal intensity
SKIRPTPRKPSRMAT | 40

What follows are binders tested against AgHof1 in the same assay as above.
In short: as §1

Binder | SPOT peptide array binding signal intensity
SKIRPTPRKPSRMAT | 69.2

The binders below were run against AgHse1 in the same assay as above.
In short: as §1

Binder | SPOT peptide array binding signal intensity
SKIRPTPRKPSRMAT | 263

The binders below were run against AgLsb1 in the same assay as above.
In short: as §1

Binder | SPOT peptide array binding signal intensity
SKIRPTPRKPSRMAT | 69.2

These binders were tested against AgLsb4 in the same assay as above.
In short: as §1

Binder | SPOT peptide array binding signal intensity
SKIRPTPRKPSRMAT | 176

The binders below were run against AgMyo5 in the same assay as above.
In short: as §1

Binder | SPOT peptide array binding signal intensity
SKIRPTPRKPSRMAT | 7

The binders below were run against AgNbp2 in the same assay as above.
In short: as §1

Binder | SPOT peptide array binding signal intensity
SKIRPTPRKPSRMAT | 1050

Each binder was assayed against AgRvs167 in the same assay as above.
In short: as §1

Binder | SPOT peptide array binding signal intensity
SKIRPTPRKPSRMAT | 9.17

What follows are binders tested against AgSho1 in the same assay as above.
In short: as §1

Binder | SPOT peptide array binding signal intensity
SKIRPTPRKPSRMAT | 39.5

What follows are binders tested against AgSla1-D1-D2 in the same assay as above.
In short: as §1

Binder | SPOT peptide array binding signal intensity
SKIRPTPRKPSRMAT | 100

These binders were tested against AgSla1-D3 in the same assay as above.
In short: as §1

Binder | SPOT peptide array binding signal intensity
SKIRPTPRKPSRMAT | 23.8

Each binder was assayed against CaAbp1-D1 in the same assay as above.
In short: as §1

Binder | SPOT peptide array binding signal intensity
SKIRPTPRKPSRMAT | 3050

These binders were tested against CaAbp1-D2 in the same assay as above.
In short: as §1

Binder | SPOT peptide array binding signal intensity
SKIRPTPRKPSRMAT | 5280

These binders were tested against CaBbc1 in the same assay as above.
In short: as §1

Binder | SPOT peptide array binding signal intensity
SKIRPTPRKPSRMAT | 806

These binders were tested against CaBem1-D1 in the same assay as above.
In short: as §1

Binder | SPOT peptide array binding signal intensity
SKIRPTPRKPSRMAT | 34.5

Each binder was assayed against CaBzz1-D1 in the same assay as above.
In short: as §1

Binder | SPOT peptide array binding signal intensity
SKIRPTPRKPSRMAT | 270

These binders were tested against CaBzz1-D2 in the same assay as above.
In short: as §1

Binder | SPOT peptide array binding signal intensity
SKIRPTPRKPSRMAT | 208

Each binder was assayed against CaCyk3 in the same assay as above.
In short: as §1

Binder | SPOT peptide array binding signal intensity
SKIRPTPRKPSRMAT | 108

The binders below were run against CaFus1 in the same assay as above.
In short: as §1

Binder | SPOT peptide array binding signal intensity
SKIRPTPRKPSRMAT | 208

The binders below were run against CaHof1 in the same assay as above.
In short: as §1

Binder | SPOT peptide array binding signal intensity
SKIRPTPRKPSRMAT | 2.5

The binders below were run against CaHse1 in the same assay as above.
In short: as §1

Binder | SPOT peptide array binding signal intensity
SKIRPTPRKPSRMAT | 30.5

The binders below were run against CaLsb1 in the same assay as above.
In short: as §1

Binder | SPOT peptide array binding signal intensity
SKIRPTPRKPSRMAT | 2.75

These binders were tested against CaLsb4 in the same assay as above.
In short: as §1

Binder | SPOT peptide array binding signal intensity
SKIRPTPRKPSRMAT | 2040

The binders below were run against CaMyo5 in the same assay as above.
In short: as §1

Binder | SPOT peptide array binding signal intensity
SKIRPTPRKPSRMAT | 8.5
